Assay outcomes from PubChem.
Anthrax LF prot = anthrax lethal factor protease inhibition; multiplex microsphere protease cleavage assay, LF; inhibition, % at 10 µM; hit rate 0.12% among 360,000; AID 588501; also: plate controls were buffer without enzyme for full effect and enzyme alone for no effect
Target sequence (P15917 whole entry, looked up): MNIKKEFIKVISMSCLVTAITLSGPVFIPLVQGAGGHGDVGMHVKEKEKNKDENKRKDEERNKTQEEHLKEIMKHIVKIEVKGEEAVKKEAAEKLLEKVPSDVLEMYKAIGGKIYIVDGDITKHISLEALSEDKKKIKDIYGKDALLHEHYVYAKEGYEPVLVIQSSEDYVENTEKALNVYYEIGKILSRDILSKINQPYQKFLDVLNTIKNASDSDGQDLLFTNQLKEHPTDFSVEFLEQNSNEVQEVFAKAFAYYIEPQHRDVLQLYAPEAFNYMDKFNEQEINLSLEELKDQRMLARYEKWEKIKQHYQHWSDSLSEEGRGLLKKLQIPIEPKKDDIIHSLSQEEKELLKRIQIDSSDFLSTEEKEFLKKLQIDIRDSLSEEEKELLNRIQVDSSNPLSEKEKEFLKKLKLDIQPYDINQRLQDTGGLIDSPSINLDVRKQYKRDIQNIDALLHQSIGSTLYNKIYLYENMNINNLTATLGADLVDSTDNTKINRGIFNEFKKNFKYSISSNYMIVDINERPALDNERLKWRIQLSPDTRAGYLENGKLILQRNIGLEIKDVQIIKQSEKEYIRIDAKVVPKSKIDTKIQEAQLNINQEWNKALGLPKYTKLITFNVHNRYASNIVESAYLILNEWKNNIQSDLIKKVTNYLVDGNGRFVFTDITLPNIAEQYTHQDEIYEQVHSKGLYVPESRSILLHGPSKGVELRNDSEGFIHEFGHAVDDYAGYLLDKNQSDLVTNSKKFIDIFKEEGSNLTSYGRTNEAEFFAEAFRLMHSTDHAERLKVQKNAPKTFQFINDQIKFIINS
Autofluor counter = flagged as autofluorescent in microsphere protease counterscreen; compound autofluorescence counterscreen, microsphere flow cytometry; hits give high values; fluorescence intensity (concentration not given with the values); hit rate 3.1% among 360,000; AID 624483; in the data active = fluorescence intensity above about 16000; inconclusive = no clear call, values can overlap the other calls
BoNT F protease = inhibitors of Botulinum neurotoxin F light chain protease. Multiplex microsphere protease cleavage assay, flow cytometry. inhibition, % at 10 µM. hit rate 0.22% among 360,000. AID 588497; in the data active = inhibition above about 35%, passing the limit was not always enough; inconclusive = no clear call, values can overlap the other calls; also: plate controls were buffer without enzyme for full effect and enzyme alone for no effect
BoNT A protease = blocks Botulinum neurotoxin A light chain protease; multiplex microsphere protease substrate cleavage, flow cytometry; inhibition, % at 10 µM; hit rate 0.17% among 360,000; AID 588499; also: plate controls were buffer without enzyme for full effect and enzyme alone for no effect
The depositor's hits bear a star; ? = inconclusive. This is a sample that favours compounds with a hit; in the whole collection about 3.5% have one here. Rule as the data show it, unless noted: active = inhibition above about 30%; inconclusive = no clear call, values can overlap the other calls; inactive = below that.

SMILES	Anthrax LF prot	Autofluor counter	BoNT F protease	BoNT A protease
CN(CC(=O)N1CCCc2c1c(=O)oc1ccc(O)cc21)Cc1ccccc1	-0.1	20887*	-5.4	-3.9
C#CC(CC)(CC)NC(=O)/C=C/C(=O)O	32.1*	?	?	1.2
O=C(CSc1nnnn1C1CCCCC1)N1CCOCC1	-0.9	2481	-1.7	0.2
COCCCNc1ccn2nc(-c3ccc(Cl)cc3)cc2n1	-5.8	3146	-1.7	0.1
C=CCN1CC(c2nc3ccccc3n2Cc2cccc3ccccc23)CC1=O (centres undefined)	-1.1	19853*	-3.2	-1.2
C=CCn1c(=O)[nH]c2cc(C(=O)N3CCN(c4cc(C)ccc4C)CC3)ccc2c1=O	-1.6	16226*	1.6	0.0
CC1=C(C(=O)N(C(C)C)C(C)C)CC(CC(=O)NCCN2CCOCC2)C(=O)N1CCC1=CCCCC1 (centres undefined)	-7.5	5839	-4.0	-0.1
CC1(C)CCN2CCC(C)(C)c3c(O)ccc1c32	-62.6	5204	-233.0	-4.7
Cc1cccc(C(=O)Nc2ccccc2NC(=O)c2cccc(C)c2)c1	1.2	3471	7.3	-2.9
CSc1sccc1/C=C(/C#N)C(=O)c1ccco1	-1.4	2992	18.2	4.3
Nc1nc(SCCO)[nH]c(=O)c1NC(=O)c1ccco1	-17.3	19769*	-103.7	-65.5
CCOC(=O)c1cc(CC)sc1NC(=O)c1ccc(N2CCOCC2)c([N+](=O)[O-])c1	0.1	19127*	2.8	3.1
O=S1(=O)CC(N2CCCC2)CN1Cc1cn(Cc2ccc(F)cc2)nn1 (centres undefined)	-5.0	4182	-6.6	0.7
CC(=O)Nc1ccc(CN(C)c2c(C)nc3ccc(C(=O)NC4CCN(Cc5ccccc5)CC4)cn23)cc1	-5.2	3576	0.4	-0.2
COCCNC(=O)C1CCCN(c2ncccn2)C1 (centres undefined)	-2.2	21959*	-0.2	1.9
Cc1ccccc1-n1nc2c(c1NC(=O)c1ccc3c(c1)OCO3)CS(=O)(=O)C2	-1.2	4709	-2.0	0.7
CCNc1oc(-c2ccccc2F)nc1S(=O)(=O)c1ccccc1	-0.1	4097	6.1	3.5
O=C(Cc1cccs1)N1CCC(c2nc3c(nnn3Cc3ccccc3)c(=O)[nH]2)CC1	-0.1	20008*	-3.5	-1.2
O=C(Nc1ncc2c(n1)-c1ccccc1CC2)c1ccc(Cl)cc1	1.9	22185*	3.0	1.6
O=C(CCCc1ccccc1)Nc1ccc(Br)cc1F	32.0*	3547	-25.9	-1.2
CC1(C)CC(=O)C=C(c2ccc(-c3cccc(C(N)=O)c3)cc2)C1=O	3.3	3543	-0.8	0.4
Cc1cc(=O)oc2cc(OCC3CC(c4ccc(Cl)cc4)=NO3)ccc12 (centres undefined)	-1.2	22029*	0.4	0.5
COc1ccc(S(=O)(=O)N2CCCCC2c2cc(C(=O)Nc3ccc(F)c(Cl)c3)no2)cc1 (centres undefined)	-6.6	3920	-5.0	-0.6
CC(=O)Nc1cccc(NC(=O)NC2CC(=O)N(c3ccc4c(c3)OCCO4)C2)c1 (centres undefined)	-3.9	4301	-5.5	-0.8
Brc1cnc(N2CCCC2)nc1N1CCOCC1	0.2	21599*	-0.3	?
SMILES	Anthrax LF prot	Autofluor counter	BoNT F protease	BoNT A protease
CCOC(=O)c1c(C)c(C(=O)N2CCCCCC2)c(C)n1C	2.0	23943*	-0.5	-0.2
C=CCNC(=O)c1oc2ccc(S(=O)(=O)N(CC)CC)cc2c1C	-2.1	24786*	-5.1	-4.0
O=c1oc2c(CN3CCOCC3)c(O)ccc2c2c1CCC2	-0.3	20943*	-6.6	-3.8
Cc1nn2c(c1-c1ccc(Cl)cc1)N=C(c1ccco1)CC2c1ccccc1 (centres undefined)	-1.0	22364*	2.7	6.3
Cc1nc2nc(C)c(CCC(=O)NCc3ccc4c(c3)OCO4)c(C)n2n1	-3.1	17817*	-9.7	?
O=C(CSc1nc2ccccc2c(=O)n1Cc1ccc(C(=O)NC2CC2)cc1)NCc1ccco1	1.2	19257*	3.4	2.6
S=c1[nH]nc(Cc2ccccc2)n1-c1ccccc1	1.2	19172*	1.1	?
Brc1ccccc1OCCCN1CCOCC1	-6.9	23079*	-0.4	1.1
Cn1c(N)c(C(=O)N2CCN(c3ccccc3)CC2)c(=O)n(C)c1=O	-9.3	3895	0.3	-0.6
Cc1cccc(C2=N/C(=C\c3cccs3)C(=O)O2)c1	5.6	4541	0.2	0.7
Clc1ccc(-c2nnc(-c3ccc(Br)o3)o2)c(Cl)c1	0.7	22190*	1.9	0.9
CCOC(=O)c1nc(C)nc(Sc2n[nH]c(-c3ccccc3)n2)c1C	-7.2	6143	-1.5	0.3
CCOC(=O)N1CCN(C(=O)COc2ccc(Br)cc2Cl)CC1	-1.0	20543*	-2.5	?
CCOC(=O)c1cc2c(c(CCO)n1)[C@@H](CCO)N(S(=O)(=O)C(C)(C)C)C2	-1.4	3711	4.0	0.1
C[C@@H]1CN([C@H](C)CO)C(=O)CCCn2nncc2CO[C@H]1CN(C)S(=O)(=O)c1cccc(F)c1	-6.3	3053	-0.8	-0.6
O=C(CSc1nnc(-c2cccc(Cl)c2)o1)Nc1ccc2c(c1)OCCO2	-5.2	22299*	-1.0	?
CCCCn1c(SCC(=O)NCc2ccco2)nc2c(sc3ccccc32)c1=O	-0.7	22504*	-1.0	?
NNC(=O)CN1C(=O)C2(OCCO2)c2ccccc21	-1.9	4029	-7.1	-0.4
CC(=O)C(N=Nc1ccccc1)(Sc1nnc(-c2ccccc2)n1-c1ccccc1)C(=O)Nc1ccccc1 (centres undefined)	-2.8	19172*	4.0	2.6
N#Cc1cc2c(nc1SCC(=O)Nc1cc(Cl)cc(Cl)c1)C1CCN2CC1	-6.0	20731*	5.2	3.9
O=C(Nc1cc(C(F)(F)F)cc(C(F)(F)F)c1)c1ccc(Cn2cc(C(F)(F)F)ccc2=O)cc1	0.2	20069*	-3.0	?
CC(C)CO/C(=N/S(=O)(=O)c1ccccc1)c1ccccc1	-2.9	21474*	-3.1	-1.4
CCN(CC)c1ccc(/C=C/c2ccc3ccc(OC)cc3[n+]2CC)cc1	-3.8	3250	-111.3	59.5*
c1ccc(-n2ncc3c(N4CCN(c5ccccn5)CC4)nc(N4CCCCCC4)nc32)cc1	-3.0	19448*	1.0	2.0
COC(=O)[C@]12CCCCC=C1N(Cc1ccco1)C(=O)[C@H](CC(=O)NCCC(C)C)C2	-8.0	4327	-3.2	0.1
SMILES	Anthrax LF prot	Autofluor counter	BoNT F protease	BoNT A protease
Cc1cc(C(=O)CSc2nnc(-c3ccncc3)n2-c2ccccc2)c(C)n1C	-21.3	5848	-4.6	0.0
Cc1nc2sc(C(c3ccc(Cl)cc3)N3CC(C)OC(C)C3)c(O)n2n1 (centres undefined)	0.7	3430	35.9*	1.7
CC(C)(C)c1ccc(CC(=O)N2CCC2(C)C(=O)NS(=O)(=O)c2ccc(F)cc2F)cc1 (centres undefined)	-8.2	4453	-10.3	-1.1
OCCCCCCNc1ccc(CCO)cc1	1.1	6038	-4.9	-0.2
CC(C)c1ccc(OCCCCCN2CCOCC2)cc1	-3.1	3716	4.7	-1.2
CC1(C(=O)NS(=O)(=O)c2cccc(C#N)c2)CCN1C(=O)Cc1cc(F)ccc1F (centres undefined)	-3.7	3782	0.6	-0.2
C=CCn1c(SCC(=O)Nc2ccc(C(=O)O)cc2)nnc1-c1cccnc1	2.0	4140	-3.8	-0.3
Cc1cccc(C)c1N1C(=O)C2ON(c3ccccc3)C(c3ccncc3)C2C1=O (centres undefined)	0.4	22531*	-4.0	?
CCOC(=O)Cc1csc(NC(=O)COc2ccc(C)cc2)n1	0.0	4062	-3.5	-0.7
OC(c1ccc(F)c(F)c1)c1nc(-c2cnc3ccccc3c2)cs1 (centres undefined)	-5.0	4002	-1.0	0.0
CC(C)(Oc1cccc2ccccc12)C(=O)O	-2.8	17702*	-6.5	-2.5
